“And” between values parts separate entries of the source, which are not always exact repeats. Identical values can stand only once. Compounds without any hit were thinned out: in the full panel of roughly 83,000, 20% have a hit.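 Percent growth is the endpoint: 0 to 100 indicates growth inhibition (40 means 60% inhibition), 0 means no net growth, and negative values indicate cell death.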 The source made the active and inactive calls. How the source made its calls: active means growth percent below 10; inactive means the rest.

Experiment in all cases: NCI-60 one-dose screen, 48 h (100 = growth as untreated, 0 = no growth, -100 = all killed)
Common to all, as to details: 10 µM

For assay [1], the system named is T-47D breast.
In assay [2] the test system is BT-549 breast.
Assay [3] has as its system MDA-MB-435 melanoma.
In assay [4] the test system is SW-620 colon.
The subject of assay [5] is MCF7 breast.
Assay [6] has as its system HCT-116 colon.
Assay [7] deals with HCC-2998 colon.
Assay [8] deals with KM12 colon.
Assay [9] relates to MDA-MB-468 breast.

For the compound `CC(=O)c1ccc(Nc2nc(SC(C)C)nc(-c3ccccc3)c2C#N)cc1`, the growth was 58.7% (inactive) in assay [1]; 90.7% (inactive) in assay [2]; 47.4% (inactive) in assay [3]; 34.9% (inactive) in assay [4]; 26.4% (inactive) in assay [5]; 8.81% (active) in assay [6]. Further, the growth in assay [7] is 70.2% (inactive); in assay [8] it was 82.2% (inactive); in [9] it was 131% (inactive) and -1.07% (active).

Consider `CCCn1c(O)c(N=Nc2nc(-c3cc4ccccc4oc3=O)cs2)c2cc(Br)ccc21`, for which the growth in assay [1] was 98.8% (inactive); in assay [2] it was 113% (inactive); in assay [3], 105% (inactive); in assay [4], 106% (inactive); in assay [5], 90.4% (inactive); in assay [6], 101% (inactive). Besides, the growth in assay [7] was 99.1% (inactive); in [8], 106% (inactive); in [9], 94.8% (inactive).

`COc1ccc(/C=N/N=C(\C)c2ccc3c(c2)Nc2ccccc2S3)cc1O`: the growth in assay [1] was 21.5% (inactive); in assay [2], 40.1% (inactive); in assay [3] it was 34.7% (inactive); in assay [4] it was 68.5% (inactive); in assay [5], 11.9% (inactive); in assay [6], 38.7% (inactive). Moreover, the growth is 51.2% (inactive) in [7], 39.2% (inactive) in assay [8] and 0.0526% (active) in [9].

As to `N#Cc1c(NC(=O)c2cccc(C(F)(F)F)c2)sc2c1CCC(O)=C2`, the growth in assay [1] was 16.5% (inactive); in assay [2] it was 44.6% (inactive); in [3] it was 9.7% (active); in assay [4], 35.4% (inactive); in assay [5], 27.9% (inactive); in assay [6] it was 40.4% (inactive). The growth in assay [7] was 36.3% (inactive); in assay [8] it was 23.1% (inactive); in assay [9], -18.6% (active).

Regarding `CN1CCN(c2ccc(Nc3nc(N4CCN(S(=O)(=O)c5ccc(Cl)cc5)CC4)c4sccc4n3)cc2)CC1`, the growth in [1] was -34.4% (active); in [2], 64.6% (inactive); in assay [3], -100% (active); in assay [4] it was -52.2% (active); in assay [5], -83.5% (active); in [6] it was -49.9% (active). Besides, the growth was -8.56% (active) in assay [7], -15.3% (active) in [8] and -96.7% (active) in assay [9].

Regarding `CC(=O)c1ccc(Nc2nc(SCCC(C)C)nc(-c3ccc(F)cc3)c2C#N)cc1`, the growth is 68.3% (inactive) in [1]; 56.7% (inactive) in assay [2]; 73.8% (inactive) in [3]; 68.5% (inactive) in assay [4]; 59.6% (inactive) in assay [5]; 22% (inactive) in assay [6]. The growth in assay [7] was 83.4% (inactive); in assay [8], 81.8% (inactive); in [9], 69% (inactive).

Turning to `COc1cccc(COc2ccc(/C=C3\Oc4cc(O)ccc4C3=O)cc2)c1`, the growth in assay [1] was 44.3% (inactive); in assay [2], 15.3% (inactive); in assay [3], 37.2% (inactive); in assay [4], 36% (inactive); in assay [5], 37.8% (inactive); in assay [6] it was 1.73% (active). Moreover, the growth in assay [7] is 25.2% (inactive); in [8], 26.1% (inactive); in assay [9], 12.2% (inactive).

With `O=c1[nH]c2ccccc2cc1CSc1ccc(Nc2nccc(-c3ccc4ccccc4c3)n2)cc1`, the growth in [1] was 86.8% (inactive); in assay [2], 48.6% (inactive); in [3], 69.8% (inactive); in assay [4] it was 32.9% (inactive); in assay [5], 19% (inactive); in [6], 26.2% (inactive). Moreover, the figures for the growth in assay [7], in [8] and in assay [9] were 63.5% (inactive), 50.2% (inactive) and -3.76% (active), respectively.

With `CC(C)C1=C[C@@]23CC[C@@H]4[C@](C)(CCC[C@]4(C)C(=O)NCc4ccccc4)[C@H]2C[C@@H]1[C@H]1C(=O)CCC(=O)[C@H]13`, the growth in assay [1] was 51.8% (inactive); in [2], 68.7% (inactive); in [3], 86% (inactive); in assay [4] it was 85.4% (inactive); in assay [5] it was 42.7% (inactive); in [6] it was 60.4% (inactive). For the same compound, the values for the growth in assay [7], in assay [8] and in [9] were 90% (inactive), 84.6% (inactive) and 70.1% (inactive), respectively.

`O=C1CCC(N2Cc3cc(CC(=O)Nc4ccc(N5CCCCC5)cc4)ccc3C2=O)C(=O)N1` (stereo unspecified): the growth was 14.1% (inactive) in assay [1]; -9.03% (active) in assay [2]; 70.5% (inactive) in assay [3]; 24% (inactive) in assay [4]; 59.7% (inactive) in assay [5]; 102% (inactive) in assay [6]. Besides, the values for the growth in assay [7], in assay [8] and in assay [9] were 34.7% (inactive), 41.1% (inactive) and -16.4% (active), respectively.

`O=C(N/N=C/c1ccc(-c2cccc([N+](=O)[O-])c2)o1)c1[nH]c2ccc(Br)cc2c1-c1ccccc1`: the growth in [1] was 75.9% (inactive); in assay [2] it was 30.5% (inactive); in assay [3], 16.6% (inactive); in [4], 15.5% (inactive); in assay [5] it was 1.16% (active); in assay [6], -53.2% (active). In addition, the growth in [7] was 15% (inactive); in [8] it was 7.57% (active); in assay [9], -3.87% (active).

`COC(=O)C(Cc1ccc(O)c(O)c1)NC(=O)C(CSC/C=C(\C)CCCC(C)CCCC(C)CCCC(C)C)NC(C)=O` (stereo unspecified): the growth in assay [1] is -0.796% (active); in assay [2], 23.3% (inactive); in assay [3], 30% (inactive); in assay [4], 19.8% (inactive); in assay [5], 24.4% (inactive); in [6], 21.2% (inactive). Besides, the values for the growth in assay [7], in assay [8] and in assay [9] were 19.3% (inactive), 16.4% (inactive) and 6.4% (active), respectively.

`COc1ccc(NC(=O)Nc2ccc(OCC(=O)N=Nc3c(O)[nH]c4ccc([N+](=O)[O-])cc34)cc2)cc1`: the growth in assay [1] was 32.6% (inactive); in [2], 27.5% (inactive); in assay [3], 106% (inactive); in assay [4], 98.3% (inactive); in assay [5], 38.2% (inactive); in assay [6], 85.6% (inactive). Further, the results for the growth in [7], in assay [8] and in [9] were 66.6% (inactive), 18% (inactive) and 30.2% (inactive), respectively.

On to `O=[N+]([O-])c1ccc(-c2nc(-c3ccccc3)c(-c3ccccc3)n2-c2ccc(S(=O)(=O)Nc3ncccn3)cc2)cc1`, for which the growth was 10.2% (inactive) in [1]; 10.7% (inactive) in [2]; 46.5% (inactive) in [3]; 51.1% (inactive) in assay [4]; 29.3% (inactive) in [5]; 30.6% (inactive) in assay [6]. The growth is 42.9% (inactive) in [7], 30.8% (inactive) in assay [8] and 40% (inactive) in [9].
